Common to all, as to test: DAPPL (digital affinity profiling via proximity ligation, sequencing); 10 mM Tris-HCl pH 7.5, 50 mM NaCl, 1 mM DTT, 4% glycerol, room temperature, 30 min; GST-TFs on glutathione beads, 16-mer random dsDNA library, 0.1% formaldehyde crosslink after washing; high values mean tight binding
The target of one assay is T1, FLI1 (Homo sapiens, UniProt Q01543 1-452).
T1 sequence: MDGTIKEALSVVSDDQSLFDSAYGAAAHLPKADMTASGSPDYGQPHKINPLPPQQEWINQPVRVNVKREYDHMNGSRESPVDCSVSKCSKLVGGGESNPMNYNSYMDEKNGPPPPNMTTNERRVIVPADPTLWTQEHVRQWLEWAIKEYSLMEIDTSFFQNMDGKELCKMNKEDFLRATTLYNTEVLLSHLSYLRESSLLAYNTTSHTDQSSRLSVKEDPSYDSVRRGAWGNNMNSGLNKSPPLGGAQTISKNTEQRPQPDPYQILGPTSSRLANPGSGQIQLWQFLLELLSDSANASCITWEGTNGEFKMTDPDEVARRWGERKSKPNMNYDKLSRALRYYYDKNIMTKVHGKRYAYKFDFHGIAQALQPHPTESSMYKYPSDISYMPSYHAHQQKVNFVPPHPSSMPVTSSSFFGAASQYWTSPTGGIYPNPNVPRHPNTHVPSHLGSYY
To be noted: protein: recombinant; tags: N-terminal GST; dsDNA, one strand shown. An outline of the steps: (§1)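 Human transcription factors were made in yeast as GST fusions, captured on glutathione beads and barcoded with DNA. With a tag-only sample included, the pool was incubated with 200 nmole of a random double-stranded 16-mer DNA library in Tris/NaCl/DTT/glycerol buffer at room temperature for 30 min, then crosslinked with 0.1% formaldehyde after washing, ligated by proximity, amplified and sequenced. For binding signal, each hexamer's read frequency for a factor is divided by its frequency for the tag-only sample.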

In another assay the target is T2, ELK1 (Homo sapiens, UniProt P19419 1-428).
T2 sequence: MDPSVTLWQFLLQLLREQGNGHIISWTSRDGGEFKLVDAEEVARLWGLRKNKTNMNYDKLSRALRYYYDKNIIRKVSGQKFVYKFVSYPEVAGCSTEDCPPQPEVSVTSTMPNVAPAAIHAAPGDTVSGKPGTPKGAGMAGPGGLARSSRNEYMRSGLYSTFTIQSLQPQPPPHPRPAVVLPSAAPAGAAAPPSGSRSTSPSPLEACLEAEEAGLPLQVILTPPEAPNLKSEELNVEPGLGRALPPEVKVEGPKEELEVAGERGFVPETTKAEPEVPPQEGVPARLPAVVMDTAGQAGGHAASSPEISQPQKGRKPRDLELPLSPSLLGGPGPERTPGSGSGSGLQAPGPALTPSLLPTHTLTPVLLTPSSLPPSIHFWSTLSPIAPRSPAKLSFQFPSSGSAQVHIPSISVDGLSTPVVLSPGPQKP
To be noted: protein: recombinant; tags: N-terminal GST; dsDNA, one strand shown. In outline: as §1

For a further assay, the target named is T3, GABPA (Homo sapiens, UniProt Q06546 1-454).
T3 sequence: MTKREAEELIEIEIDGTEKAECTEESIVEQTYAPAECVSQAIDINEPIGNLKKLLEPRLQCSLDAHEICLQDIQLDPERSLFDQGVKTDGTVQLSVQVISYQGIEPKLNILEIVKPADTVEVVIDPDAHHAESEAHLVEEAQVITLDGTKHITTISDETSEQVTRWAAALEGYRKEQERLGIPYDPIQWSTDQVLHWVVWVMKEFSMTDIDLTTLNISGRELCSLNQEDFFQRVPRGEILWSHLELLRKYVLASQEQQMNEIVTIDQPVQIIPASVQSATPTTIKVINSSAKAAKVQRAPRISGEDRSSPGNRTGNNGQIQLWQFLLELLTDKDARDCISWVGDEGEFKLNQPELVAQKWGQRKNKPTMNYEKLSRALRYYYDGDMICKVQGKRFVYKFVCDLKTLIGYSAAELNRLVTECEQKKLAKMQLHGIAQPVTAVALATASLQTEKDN
To be noted: protein: recombinant; tags: N-terminal GST; dsDNA, one strand shown. In outline:
as §1

The target in the next assay is T4, ERG (Homo sapiens, UniProt P11308 1-479).
T4 sequence: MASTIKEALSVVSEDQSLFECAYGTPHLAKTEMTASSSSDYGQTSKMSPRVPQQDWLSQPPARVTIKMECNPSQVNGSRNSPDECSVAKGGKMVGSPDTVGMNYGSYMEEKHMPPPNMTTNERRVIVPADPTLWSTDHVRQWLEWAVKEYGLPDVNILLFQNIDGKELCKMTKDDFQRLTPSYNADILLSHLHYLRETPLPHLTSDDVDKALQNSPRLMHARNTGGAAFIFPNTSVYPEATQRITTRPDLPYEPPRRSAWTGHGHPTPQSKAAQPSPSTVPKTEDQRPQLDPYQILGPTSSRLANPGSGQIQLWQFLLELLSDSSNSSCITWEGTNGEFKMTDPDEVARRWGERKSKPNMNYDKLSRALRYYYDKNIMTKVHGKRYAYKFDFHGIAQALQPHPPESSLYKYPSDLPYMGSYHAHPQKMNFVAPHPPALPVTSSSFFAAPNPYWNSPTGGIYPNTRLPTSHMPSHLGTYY
To be noted: protein: recombinant; tags: N-terminal GST; dsDNA, one strand shown. In outline: as §1

The target of a further assay is ELF1 (Homo sapiens, UniProt P32519 1-619). To be noted: protein: recombinant; tags: N-terminal GST; dsDNA, one strand shown. An outline of the steps: as §1
Sequence of ELF1 (P32519 whole entry): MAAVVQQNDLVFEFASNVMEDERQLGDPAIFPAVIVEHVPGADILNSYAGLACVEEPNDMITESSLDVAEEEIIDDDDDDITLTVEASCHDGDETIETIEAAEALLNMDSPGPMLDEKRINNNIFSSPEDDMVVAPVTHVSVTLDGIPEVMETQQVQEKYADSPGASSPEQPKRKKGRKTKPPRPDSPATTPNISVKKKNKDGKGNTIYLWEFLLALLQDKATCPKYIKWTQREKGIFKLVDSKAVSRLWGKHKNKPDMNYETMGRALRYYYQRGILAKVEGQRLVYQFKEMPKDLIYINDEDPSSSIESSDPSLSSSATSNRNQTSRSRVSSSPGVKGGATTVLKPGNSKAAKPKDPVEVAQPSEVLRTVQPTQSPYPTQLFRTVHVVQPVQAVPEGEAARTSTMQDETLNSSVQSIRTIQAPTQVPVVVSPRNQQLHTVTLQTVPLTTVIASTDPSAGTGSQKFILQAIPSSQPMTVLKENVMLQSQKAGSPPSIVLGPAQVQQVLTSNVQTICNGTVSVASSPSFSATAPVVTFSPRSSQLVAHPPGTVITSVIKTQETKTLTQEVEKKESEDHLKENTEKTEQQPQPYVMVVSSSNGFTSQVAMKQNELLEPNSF
Another assay addresses T5, EHF (Homo sapiens, UniProt Q9NZC4 1-300).
T5 sequence: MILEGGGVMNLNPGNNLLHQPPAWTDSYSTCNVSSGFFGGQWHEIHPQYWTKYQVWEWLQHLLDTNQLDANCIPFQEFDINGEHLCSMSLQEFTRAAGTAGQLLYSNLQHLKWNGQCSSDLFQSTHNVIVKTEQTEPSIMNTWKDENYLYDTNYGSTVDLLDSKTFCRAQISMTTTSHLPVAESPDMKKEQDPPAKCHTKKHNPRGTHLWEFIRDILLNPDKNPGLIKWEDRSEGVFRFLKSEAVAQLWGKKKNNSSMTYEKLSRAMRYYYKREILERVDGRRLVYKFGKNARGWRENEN
To be noted: protein: recombinant; tags: N-terminal GST; dsDNA, one strand shown. In outline:
as §1

Another assay deals with SPI1 (Homo sapiens, UniProt P17947 1-270). To be noted: protein: recombinant; tags: N-terminal GST; dsDNA, one strand shown. An outline of the steps: as §1
The next assay has as its target SPIB (Homo sapiens, UniProt Q01892 1-262). To be noted: protein: recombinant; tags: N-terminal GST; dsDNA, one strand shown. An outline of the steps:
as §1

The target of the next assay is T6, ELK3 (Homo sapiens, UniProt P41970 1-407).
T6 sequence: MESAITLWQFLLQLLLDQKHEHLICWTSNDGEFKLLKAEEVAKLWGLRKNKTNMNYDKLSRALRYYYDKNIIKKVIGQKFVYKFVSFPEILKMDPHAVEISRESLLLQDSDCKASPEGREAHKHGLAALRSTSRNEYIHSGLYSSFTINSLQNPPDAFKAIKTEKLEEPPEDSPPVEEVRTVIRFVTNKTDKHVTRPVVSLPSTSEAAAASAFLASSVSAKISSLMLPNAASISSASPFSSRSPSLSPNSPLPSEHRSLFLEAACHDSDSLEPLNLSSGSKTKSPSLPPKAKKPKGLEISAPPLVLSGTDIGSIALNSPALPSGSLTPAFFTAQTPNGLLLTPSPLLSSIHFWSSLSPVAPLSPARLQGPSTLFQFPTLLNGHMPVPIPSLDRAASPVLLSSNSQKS
To be noted: protein: recombinant; tags: N-terminal GST; dsDNA, one strand shown. An outline of the steps:
as §1

For a further assay, the target named is T7, FEV (Homo sapiens, UniProt Q99581 1-238).
T7 sequence: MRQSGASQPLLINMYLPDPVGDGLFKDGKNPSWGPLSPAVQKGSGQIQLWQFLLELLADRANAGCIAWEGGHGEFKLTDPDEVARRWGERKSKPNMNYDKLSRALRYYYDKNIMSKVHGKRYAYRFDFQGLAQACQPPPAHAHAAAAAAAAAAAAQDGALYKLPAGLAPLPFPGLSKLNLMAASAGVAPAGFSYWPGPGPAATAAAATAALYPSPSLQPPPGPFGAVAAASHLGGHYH
To be noted: protein: recombinant; tags: N-terminal GST; dsDNA, one strand shown. An outline of the steps:
as §1

The next assay has as its target ETV5 (Homo sapiens, UniProt P41161 1-510). To be noted: protein: recombinant; tags: N-terminal GST; dsDNA, one strand shown. In outline:
as §1

For a further assay, the target named is HSF1 (Homo sapiens, UniProt Q00613 1-529). To be noted: protein: recombinant; tags: N-terminal GST; chain copies: 3; dsDNA, one strand shown. In outline:
as §1

A further assay has as its target T8, SPIC (Homo sapiens, UniProt Q8N5J4 1-248).
T8 sequence: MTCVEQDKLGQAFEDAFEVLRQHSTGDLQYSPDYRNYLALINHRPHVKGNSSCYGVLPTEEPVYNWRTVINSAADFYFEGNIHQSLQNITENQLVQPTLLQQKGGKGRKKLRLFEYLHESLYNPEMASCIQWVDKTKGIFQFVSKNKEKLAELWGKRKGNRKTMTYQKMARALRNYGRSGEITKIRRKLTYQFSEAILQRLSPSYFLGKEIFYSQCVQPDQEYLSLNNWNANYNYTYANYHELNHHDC
To be noted: protein: recombinant; tags: N-terminal GST; dsDNA, one strand shown. An outline of the steps:
as §1

In a further assay the target is ELF4 (Homo sapiens, UniProt Q99607 1-663). To be noted: protein: recombinant; tags: N-terminal GST; dsDNA, one strand shown. An outline of the steps: as §1
Sequence of ELF4 (Q99607 whole entry): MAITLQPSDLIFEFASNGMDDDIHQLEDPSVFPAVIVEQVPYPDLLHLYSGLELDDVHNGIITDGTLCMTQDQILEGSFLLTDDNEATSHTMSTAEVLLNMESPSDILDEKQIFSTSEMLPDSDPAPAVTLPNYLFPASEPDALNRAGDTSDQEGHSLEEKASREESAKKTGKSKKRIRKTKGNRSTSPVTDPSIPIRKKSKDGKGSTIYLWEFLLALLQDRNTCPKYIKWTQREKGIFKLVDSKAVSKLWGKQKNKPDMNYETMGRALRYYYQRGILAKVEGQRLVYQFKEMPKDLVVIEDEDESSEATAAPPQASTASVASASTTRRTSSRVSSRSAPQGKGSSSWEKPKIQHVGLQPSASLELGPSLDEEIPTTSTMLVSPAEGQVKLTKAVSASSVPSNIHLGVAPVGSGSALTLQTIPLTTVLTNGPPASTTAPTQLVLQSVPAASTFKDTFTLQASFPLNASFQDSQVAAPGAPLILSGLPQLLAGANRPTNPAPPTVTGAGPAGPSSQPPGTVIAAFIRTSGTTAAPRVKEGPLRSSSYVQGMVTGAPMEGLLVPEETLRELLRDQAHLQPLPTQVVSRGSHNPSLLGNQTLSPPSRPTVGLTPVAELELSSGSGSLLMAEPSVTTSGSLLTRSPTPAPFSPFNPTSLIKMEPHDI
For the next assay, the target named is T9, ELK4 (Homo sapiens, UniProt P28324-2 1-405).
T9 sequence: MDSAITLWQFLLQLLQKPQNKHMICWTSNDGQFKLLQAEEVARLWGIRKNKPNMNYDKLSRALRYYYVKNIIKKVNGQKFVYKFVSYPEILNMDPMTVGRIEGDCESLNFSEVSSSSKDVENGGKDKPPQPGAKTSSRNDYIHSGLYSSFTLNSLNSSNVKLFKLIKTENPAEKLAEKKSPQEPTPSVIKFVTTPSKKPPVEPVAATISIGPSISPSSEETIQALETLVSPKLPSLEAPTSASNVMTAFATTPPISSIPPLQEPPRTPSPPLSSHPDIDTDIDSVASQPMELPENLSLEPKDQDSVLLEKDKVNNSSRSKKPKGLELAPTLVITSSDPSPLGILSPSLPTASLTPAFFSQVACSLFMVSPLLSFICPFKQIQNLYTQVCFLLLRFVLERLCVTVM
To be noted: protein: recombinant; tags: N-terminal GST; dsDNA, one strand shown. An outline of the steps: as §1

Another assay addresses T10, ETV2 (Homo sapiens, UniProt O00321 1-342).
T10 sequence: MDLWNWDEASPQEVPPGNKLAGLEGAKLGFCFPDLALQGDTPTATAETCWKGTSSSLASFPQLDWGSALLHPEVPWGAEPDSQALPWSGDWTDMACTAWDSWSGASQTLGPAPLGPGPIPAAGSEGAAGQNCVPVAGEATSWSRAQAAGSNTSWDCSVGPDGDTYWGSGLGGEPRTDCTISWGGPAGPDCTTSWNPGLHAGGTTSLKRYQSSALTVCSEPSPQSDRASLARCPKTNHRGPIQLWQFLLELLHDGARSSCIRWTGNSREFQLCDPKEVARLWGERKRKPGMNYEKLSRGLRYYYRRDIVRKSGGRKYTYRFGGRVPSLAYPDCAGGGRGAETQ
To be noted: protein: recombinant; tags: N-terminal GST; dsDNA, one strand shown. In outline:
as §1

The target in a further assay is T11, ELF3 (Homo sapiens, UniProt P78545 1-371).
T11 sequence: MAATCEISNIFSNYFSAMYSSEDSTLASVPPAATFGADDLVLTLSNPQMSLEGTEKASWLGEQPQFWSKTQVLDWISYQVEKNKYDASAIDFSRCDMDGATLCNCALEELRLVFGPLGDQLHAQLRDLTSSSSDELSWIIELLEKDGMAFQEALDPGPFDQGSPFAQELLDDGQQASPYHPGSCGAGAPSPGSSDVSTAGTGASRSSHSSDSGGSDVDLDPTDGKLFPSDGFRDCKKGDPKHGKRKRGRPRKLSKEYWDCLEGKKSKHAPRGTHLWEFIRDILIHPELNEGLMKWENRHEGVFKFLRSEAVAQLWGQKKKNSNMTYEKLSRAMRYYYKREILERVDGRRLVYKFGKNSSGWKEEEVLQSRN
To be noted: protein: recombinant; tags: N-terminal GST; dsDNA, one strand shown. An outline of the steps:
as §1

The target in the next assay is CRX (Homo sapiens, UniProt O43186 1-299). To be noted: protein: recombinant; tags: N-terminal GST; dsDNA, one strand shown. In outline:
as §1

The target of another assay is ETV1 (Homo sapiens, UniProt P50549 1-477). To be noted: protein: recombinant; tags: N-terminal GST; dsDNA, one strand shown. An outline of the steps:
as §1

Consider one sequence from publication PMC7862700, “An all-to-all approach to the identification of sequence-specific readers for epigenetic DNA modifications on cytosine”.

Sequence of ETV1 (P50549 whole entry): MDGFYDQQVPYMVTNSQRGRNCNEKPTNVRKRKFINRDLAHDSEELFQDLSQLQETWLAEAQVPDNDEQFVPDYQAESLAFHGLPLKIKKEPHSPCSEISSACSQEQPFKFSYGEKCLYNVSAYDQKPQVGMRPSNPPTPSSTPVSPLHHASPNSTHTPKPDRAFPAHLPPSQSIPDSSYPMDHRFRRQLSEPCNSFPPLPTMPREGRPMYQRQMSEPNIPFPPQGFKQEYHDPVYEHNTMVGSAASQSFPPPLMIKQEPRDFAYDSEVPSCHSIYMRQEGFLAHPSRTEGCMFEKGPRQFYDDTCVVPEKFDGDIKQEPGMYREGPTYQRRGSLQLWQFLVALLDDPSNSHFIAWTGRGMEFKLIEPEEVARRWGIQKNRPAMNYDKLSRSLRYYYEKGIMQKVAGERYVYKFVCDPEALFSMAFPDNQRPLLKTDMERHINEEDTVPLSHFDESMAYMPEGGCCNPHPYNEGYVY
Sequence of SPIB (Q01892 whole entry): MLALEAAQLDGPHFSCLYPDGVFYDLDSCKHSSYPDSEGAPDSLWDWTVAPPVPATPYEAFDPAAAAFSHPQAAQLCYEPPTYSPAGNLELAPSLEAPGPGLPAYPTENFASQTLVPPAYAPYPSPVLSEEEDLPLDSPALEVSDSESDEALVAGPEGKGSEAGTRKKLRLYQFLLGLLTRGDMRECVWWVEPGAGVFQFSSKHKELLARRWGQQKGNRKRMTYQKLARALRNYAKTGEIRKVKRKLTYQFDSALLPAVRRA
Sequence of HSF1 (Q00613 whole entry): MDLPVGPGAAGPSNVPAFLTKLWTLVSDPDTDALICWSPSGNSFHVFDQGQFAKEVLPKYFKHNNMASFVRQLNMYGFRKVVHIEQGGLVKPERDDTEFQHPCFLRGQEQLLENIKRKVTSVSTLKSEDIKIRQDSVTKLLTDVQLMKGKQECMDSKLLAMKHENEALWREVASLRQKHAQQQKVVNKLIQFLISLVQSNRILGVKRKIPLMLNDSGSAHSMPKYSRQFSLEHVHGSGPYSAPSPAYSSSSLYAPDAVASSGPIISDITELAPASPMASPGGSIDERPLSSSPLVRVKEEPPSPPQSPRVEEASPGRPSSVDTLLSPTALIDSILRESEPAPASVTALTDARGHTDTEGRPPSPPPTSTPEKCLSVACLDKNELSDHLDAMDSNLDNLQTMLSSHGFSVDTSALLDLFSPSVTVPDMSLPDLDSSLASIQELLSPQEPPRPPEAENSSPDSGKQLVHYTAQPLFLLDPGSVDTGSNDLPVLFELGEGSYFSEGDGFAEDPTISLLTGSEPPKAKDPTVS
Sequence of CRX (O43186 whole entry): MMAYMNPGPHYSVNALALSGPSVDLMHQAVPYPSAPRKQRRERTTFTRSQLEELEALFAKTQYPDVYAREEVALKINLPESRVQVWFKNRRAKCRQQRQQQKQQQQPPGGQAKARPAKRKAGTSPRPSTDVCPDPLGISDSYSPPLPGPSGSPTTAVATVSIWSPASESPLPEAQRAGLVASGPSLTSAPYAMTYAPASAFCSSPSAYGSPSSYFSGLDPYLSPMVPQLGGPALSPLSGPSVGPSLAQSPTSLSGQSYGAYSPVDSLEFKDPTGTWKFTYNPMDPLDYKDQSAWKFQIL
Sequence of ETV5 (P41161 whole entry): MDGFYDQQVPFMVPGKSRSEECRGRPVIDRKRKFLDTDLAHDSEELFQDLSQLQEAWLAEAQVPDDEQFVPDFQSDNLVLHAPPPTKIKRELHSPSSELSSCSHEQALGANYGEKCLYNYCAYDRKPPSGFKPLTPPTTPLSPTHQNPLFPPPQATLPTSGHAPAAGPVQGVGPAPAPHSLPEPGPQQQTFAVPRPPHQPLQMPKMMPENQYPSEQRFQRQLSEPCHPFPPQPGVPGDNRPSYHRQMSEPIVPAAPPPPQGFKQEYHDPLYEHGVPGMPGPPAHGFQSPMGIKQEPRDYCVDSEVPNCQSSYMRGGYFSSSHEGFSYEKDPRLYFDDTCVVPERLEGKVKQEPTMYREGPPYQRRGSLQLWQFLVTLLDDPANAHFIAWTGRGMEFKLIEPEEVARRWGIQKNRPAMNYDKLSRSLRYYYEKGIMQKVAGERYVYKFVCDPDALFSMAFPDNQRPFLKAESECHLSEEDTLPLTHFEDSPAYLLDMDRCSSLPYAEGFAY

Take CCTCTT: the binding signal is 1.5 fold enrichment (6-mer frequency, TF over GST control) with FLI1; 1.45 fold enrichment (6-mer frequency, TF over GST control) with ELK1; 1.6 fold enrichment (6-mer frequency, TF over GST control) in the assay with GABPA; 1.68 fold enrichment (6-mer frequency, TF over GST control) with ERG; 1.5 fold enrichment (6-mer frequency, TF over GST control) with ELF1; 1.71 fold enrichment (6-mer frequency, TF over GST control) in the assay with EHF. Moreover, the binding signal in the assay with SPI1 was 2.57 fold enrichment (6-mer frequency, TF over GST control); with SPIB it was 1.67 fold enrichment (6-mer frequency, TF over GST control); with ELK3, 1.66 fold enrichment (6-mer frequency, TF over GST control); in the assay with FEV, 1.58 fold enrichment (6-mer frequency, TF over GST control); in the assay with ETV5, 1.68 fold enrichment (6-mer frequency, TF over GST control); with HSF1, 1.4 fold enrichment (6-mer frequency, TF over GST control). Further, the binding signal in the assay with SPIC was 1.52 fold enrichment (6-mer frequency, TF over GST control); with ELF4, 1.56 fold enrichment (6-mer frequency, TF over GST control); with ELK4 it was 1.56 fold enrichment (6-mer frequency, TF over GST control); in the assay with ETV2 it was 1.75 fold enrichment (6-mer frequency, TF over GST control); with ELF3 it was 1.32 fold enrichment (6-mer frequency, TF over GST control); with CRX, 1.81 fold enrichment (6-mer frequency, TF over GST control). The binding signal with ETV1 is 1.55 fold enrichment (6-mer frequency, TF over GST control).
